# About 79,000 compounds went through this panel and 15% of them were active in at least one assay; those are over-represented in the sample as a whole. Unmarked numbers belong to inactive results. The source made the active and inactive calls. Cut-off read from the data, not from the text of the source: active = growth inhibition above about 70%; inactive = the rest.
# Experiments:
# [1] = NCI Yeast Anticancer Drug Screen. Data for the rad50 strain (AID 155);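 note: 0% = growth of vehicle-only cultures of the same strain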; conditions: S. cerevisiae rad50 strain growth inhibition; at 50.0 µM; stronger effect = higher value
# Method in brief: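 A DNA repair-deficient yeast mutant serves as the test organism; compound-induced growth inhibition is calculated against vehicle-treated cells.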
# [2] = NCI Yeast Anticancer Drug Screen. Data for the mec2-1 strain (AID 157); conditions: S. cerevisiae mec2-1 strain, at 50.0 µM, stronger effect = higher value
# Method in brief: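 Yeast mec2-1 mutant treated with compound. Readout: growth inhibition vs vehicle controls.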
# [3] = NCI Yeast Anticancer Drug Screen. Data for the sgs1 mgt1 strain (AID 161);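 note: 0% = growth of cultures given vehicle only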; conditions: S. cerevisiae sgs1 mgt1 strain, at 50.0 µM, stronger effect = higher value
# Method in brief: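 Mutant yeast exposed to compound; growth scored against vehicle-only wells.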
# [4] = NCI Yeast Anticancer Drug Screen. Data for the cln2 rad14 strain (AID 165);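 note: 0% = growth equal to vehicle treated cultures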; conditions: S. cerevisiae cln2 rad14 strain, at 50.0 µM, stronger effect = higher value
# Method in brief: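 cln2 rad14 yeast strain; compound exposure; growth inhibition read vs vehicle controls.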
# [5] = NCI Yeast Anticancer Drug Screen. Data for the bub3 strain (AID 167); conditions: S. cerevisiae bub3 mutant strain, at 50.0 µM, stronger effect = higher value
# Method in brief: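 Inhibition values come from growth of compound-treated mutant yeast normalised to vehicle-treated controls.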
# [6] = NCI Yeast Anticancer Drug Screen. Data for the mlh1 rad18 strain (AID 175); conditions: S. cerevisiae mlh1 rad18 strain growth inhibition; at 50.0 µM; stronger effect = higher value
# Method in brief: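 Yeast w/ defined DNA-repair lesions; compound exposure; growth vs vehicle controls → % inhibition.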
SMILES,growth inhibition [1],growth inhibition [2],growth inhibition [3],growth inhibition [4],growth inhibition [5],growth inhibition [6]
O=C(Cc1ccccc1)N(Cc1ccccc1)Cc1ccccc1,96.8% (active),98.7% (active),98.8% (active),91.9% (active),92.4% (active),97.9% (active)
ClC1CC[N-]CC1.ClC1CC[N-]CC1.O=C(O)CC(=O)O.[Pt+2],53.2%,55.4%,68.5%,-23.4%,23.4%,45.5%
FC(F)(F)c1cccc(NC(=S)N2CCOCC2)c1,0.35%,-2%,1.05%,-4.2%,0.3%,-11.7%
CN(/C=C1\CCCCC1=O)c1ccccc1,-4.35%,-17.2%,-35.4%,-14.4%,-22.2%,-7%
O=C1CSC(c2cccc(Cl)c2)N1CCN1C(=O)CSC1c1cccc(Cl)c1 (configuration not stated),-14.6%,9%,-2.55%,-20.8%,2.75%,-6.6%
CCOC(=O)C(C(=O)OCC)C(NC(=O)Nc1cc(C(F)(F)F)ccc1OC)(C(F)(F)F)C(F)(F)F,23.1%,11.6%,11.4%,3.45%,21.6%,24.8%
O=C(NCCCl)Nc1[nH]c(=O)ncc1I,-6.55%,-6.7%,1.1%,-10.3%,-8.75%,-7.95%
CN(C)CCN1N=Nc2cccc3cccc1c23,43.3%,18.2%,10.9%,19.2%,30.6%,39.4%
O=C(Nc1ccccc1)OCC#CCOC(=O)Nc1ccccc1,27.4%,11.7%,17.6%,-60.5%,2.45%,11%
CC(C)CC1OCC(C)(C)CO1,-0.6%,-12.4%,-11.3%,-7.05%,-7.9%,-9.8%
CCCCCCCCCCCC(=O)NC(=S)Nc1ccc(C(=O)OCC)cc1,29.9%,31.9%,57.9%,1.35%,29.4%,45.4%
C=C(C#N)C1OCC2OC(C)(C)OC21 (configuration not stated),3.7%,-4%,-0.35%,12.3%,-4.8%,-25.9%
[N-]=[N+]=NC[C@H]1OCO[C@H](CN=[N+]=[N-])[C@@H](OCCOCCCl)[C@@H]1OCCOCCCl,-13.1%,-23.4%,-10.6%,-21.1%,-28.8%,-15.8%
COC(=O)C(NC(=O)C(C)N1C(=O)CCC(NS(=O)(=O)c2ccc(C)cc2)C1=O)C(C)C (configuration not stated),30.1%,8%,9.4%,1.05%,3.55%,15.8%
Oc1ccc(C=Nc2ccccc2)c(O)c1O,-12.7%,-24.4%,-4.9%,-7.25%,-9.7%,6.2%
COc1cc(C(=O)C(C)Br)cc(OC)c1OC (configuration not stated),3.1%,46.1%,64.9%,-23%,68.2%,62.4%
C/C=C(\CC)C(C#N)O[Si](C)(C)C (configuration not stated),13.2%,4.4%,1.45%,6.5%,10%,-24.6%
O=C1C(Cl)=C(NC(CO)(CO)CO)C(=O)c2ccccc21,4.7%,16.6%,-6.05%,1.6%,8.45%,8.15%
CSc1nc(SC)c(Nc2cccc(C)c2)c(SC)n1,-8.65%,7.7%,4.2%,-38%,21.8%,-0.3%
OCCN(Cc1ccccc1)C(c1ccccc1)C(O)c1ccccc1 (configuration not stated),-2.8%,7.65%,24.2%,29.2%,1.7%,1.3%
NC(=O)/C(N=Nc1ccccc1)=N\Nc1ccccc1,94.2% (active),94.8% (active),94.8% (active),73.2% (active),95.5% (active),94.8% (active)

SMILES,growth inhibition [1],growth inhibition [2],growth inhibition [3],growth inhibition [4],growth inhibition [5],growth inhibition [6]
CN(C)c1ccc(/C=C2\N=C(c3ccc([N+](=O)[O-])cc3)OC2=O)cc1,1.35%,-6.75%,17.1%,6.95%,14.9%,7.55%
COc1ccccc1CNCCCCCNCCCCCCCCCCNCCCCCNCc1ccccc1OC,-32.4%,-11.1%,-27.9%,-9.1%,-22%,-36.5%
O=C(Cc1cccc2c(=O)cc(-c3ccccc3)oc12)OCCN1CCOCC1,18.9%,31.4%,0.95%,7.4%,26.9%,29.4%
OCC(O)C(O)C(O)C(O)/C=N\Nc1ccccc1 (configuration not stated),43.3%,67%,62.8%,34.1%,81% (active),89.1% (active)
O=C(CC(=O)N1CCOCC1)N1CCOCC1,4.5%,-14.8%,26.9%,7.9%,19.4%,7.45%
[Mn].[NH-]C(CSSCC(N)C(=O)O)C(=O)O (configuration not stated),-2.45%,-0.4%,-1%,5.5%,22.6%,9%
Cc1ccc(S(=O)(=O)SCC(=O)c2ccc(Br)cc2)cc1,27.4%,-15.4%,29.1%,16.6%,4.35%,9.85%
CCC(=O)Oc1ccccc1OC,-28.8%,-7.25%,-6.05%,-0.3%,-31.9%,-16.9%
OC1CCCCCCCCCCC1C(O)(C(F)(F)F)C(F)(F)F (configuration not stated),99.3% (active),99.5% (active),99.8% (active),99% (active),99.6% (active),98.8% (active)
O=C1CCSc2nc(-c3ccc4c(c3)OCO4)nn21,7.2%,-8.5%,-13.3%,15.2%,4.6%,9.2%
CCOC(=O)c1ccccc1S(=O)(=O)c1ccccc1C(=O)OCC,1.4%,16.9%,9.85%,11.2%,5.2%,10.4%
Cc1cc2ccccc2c(Br)c1C,5%,4.95%,26%,-36.8%,-4.35%,4.7%
CC1=CC(=O)C(C(C)C)CC1 (configuration not stated),1.1%,-1.05%,-11.1%,-43%,-7.75%,-0.35%
O=C(Nc1ccc(C2=NCCN2)cc1)c1ccc(C(=O)Nc2ccc(C3=NCCN3)cc2)cc1,-3.1%,7.45%,0.95%,2%,9.4%,-19.6%
c1ccc2c(c1)c1ccccc1n2Cn1c2ccccc2c2ccccc21,-1.1%,-1.2%,-48.5%,-27.9%,11.3%,4.85%
CCCCCCCC/C=C\CCCCCCCC(=O)Cl,-19%,-33.8%,-14%,-55.9%,-8.85%,-23.1%
COC(=O)C1C(=O)C2OC1C1OC(C)(C)OC21 (configuration not stated),7.75%,-12.1%,-12.1%,-52.4%,1.7%,-0.95%
Nc1ccc(F)c(Cl)c1,0.85%,-16.4%,10.7%,-17.9%,-4.25%,14.7%
c1ccc(C2CCOCO2)cc1 (configuration not stated),14.4%,15.7%,15.8%,12.2%,5.7%,24.2%
NC1=NN(c2ccccc2)C(=O)C1/C(=N\NC(=O)c1cc2ccccc2cc1O)C(=O)Nc1ccc(Cl)c(Cl)c1 (configuration not stated),28.7%,10%,-17.2%,31.6%,6.95%,21.1%
Cc1ccc(/C=N/NC2=NCCN2)s1,-0.4%,8%,4.35%,8.15%,-5.05%,9.75%

# Reference: PubChem BioAssay (NCI)
